Data as given in PubChem BioAssay AID1259421 (Broad Institute, 2018).
Values joined by “and” are separate entries in the source; they are usually repeats but may differ in a detail not shown here. Equal entries are not always repeated. About 610 (9.5%) of roughly 6,400 compounds were called active. No stated cut-off is given here; in the data, active means activity change below about -70%; inconclusive means no clear call, values can overlap the other calls; inactive means above that. What follows is part of a selection rich in actives, with near analogues and random picks from the rest. The source holds several records for some structures; these can differ, active in one and inactive in another.

Assay: Toxoplasma gondii ME49Luc growth in HeLa cells, luciferase, no IFN-y, primary screen (AID 1259421)
Conditions: T. gondii ME49Luc in HeLa, 72 h, stronger effect = lower value, concentration not given here

Row | Structure (SMILES) | activity change, negative = inhibition
1 | Cc1ccc(-n2[nH]c(C)c(N=Nc3cccc(-c4cccc(C(=O)O)c4)c3O)c2=O)cc1C | -77.8% (active)
2 | CNc1cc2ncnc(Nc3cccc(Br)c3)c2cc1N | -8.12% (inactive)
3 | Cn1ccc2cc(NC(=O)Nc3cccnc3)ccc21 | 22.9% (inactive) and -13.9% (inactive)
4 | C[C@@H]1O[C@@]2(CS1)CN1CCC2CC1 (racemic) | 6.56% (inactive)
5 | Nc1nc2c(nc(Br)n2[C@@H]2O[C@@H]3COP(=O)(O)O[C@H]3[C@H]2O)c(=O)[nH]1 | 7.36% (inactive)
6 | N[C@@]1(C(=O)O)CC[C@H]2[C@H](C(=O)O)[C@H]21 | 6.82% (inactive)
7 | O=C(O)[C@H](O)[C@@H](O)[C@H](O)[C@H](O)CO | -60.2% (inactive)
8 | COC(=O)N(C)c1c(N)nc(-c2nn(Cc3ccccc3F)c3ncccc23)nc1N | 2.65% (inactive)
9 | CC(C)=CCOc1cc2oc(=O)ccc2cc1O | -2.69% (inactive)
10 | O=C(CCCc1ccc(-c2ccccc2F)cc1)Nc1ccc(O)cc1 | -67.6% (inactive) and -60.5% (inactive)
11 | Cc1cccc(/C=N/Nc2cc(N3CCOCC3)nc(OCCc3ccccn3)n2)c1 | -83.9% (active)
12 | COc1ccc(/C=C/c2cc(O)cc(O[C@@H]3O[C@H](CO)[C@@H](O)[C@H](O)[C@H]3O)c2)cc1 | 12.1% (inactive)
13 | O=C(c1ccc(CN2CCOCC2)cc1)N1CCN(C2CC2)CC1 | 10.6% (inactive)
14 | COc1ccc(C(=O)N2CCCc3cc(C4=NNC(=O)SC4C)ccc32)cc1OC (centres undefined) | -41.6% (inactive)
15 | O=Cc1ccccc1O[C@@H]1O[C@H](CO)[C@H](O)[C@@H](O)[C@H]1O | 4.65% (inactive)
16 | CC(=O)Nc1nc(C)c(-c2ccc(Cl)c(S(=O)(=O)NCCO)c2)s1 | -78.9% (active)
17 | C=CC(=O)Nc1cc2c(Nc3ccc(F)c(Cl)c3)ncnc2cc1OCCCN1CCOCC1 | -41.3% (inactive)
18 | CCC(CC)(NC(=O)C(C)C)C(=O)N[C@@H](CCCN=C(N)N)C(=O)NC1(C(=O)NC(c2ccc(F)cc2)c2ccc(F)cc2)CCCC1 | 12.8% (inactive)
19 | COc1ccc(C[C@H](N)C(=O)N[C@@H]2[C@@H](CO)OC(n3cnc4c(N(C)C)ncnc43)[C@@H]2O)cc1 (some centres undefined) | -80.4% (active) and -91% (active)
20 | CO[C@H]1CC(O[C@@H]2/C(C)=C/C[C@@H]3C[C@@H](C[C@]4(C=C[C@H](C)[C@@H](C5CCCCC5)O4)O3)OC(=O)[C@@H]3C=C(C)[C@@H](O)[C@H]4OC/C(=C\C=C\[C@@H]2C)[C@]43O)O[C@@H](C)C1O[C@H]1C[C@H](OC)[C@@H](O)[C@H](C)O1 (some centres undefined) | -62.7% (inactive)
21 | C[C@@H](Oc1ccc2[nH]nc(/C=C/c3cnn(CCO)c3)c2c1)c1c(Cl)cncc1Cl | -81.2% (active)
22 | CC(=O)N1CCCC1C(=O)O (centres undefined) | 6.22% (inactive)
23 | C=CCn1c(=O)n(C2OC(CO)C(O)C2O)c2nc(N)[nH]c(=O)c21 (centres undefined) | 0.162% (inactive)
24 | CN1CCN(c2nc(C3=C(c4c[nH]c5ccccc45)C(=O)NC3=O)c3ccccc3n2)CC1 | -9.55% (inactive)
25 | Nc1nc2c(ncn2[C@@H]2O[C@@H](CO)[C@@H](O)[C@H]2O)c(=O)[nH]1 | -3.02% (inactive)

Row | Structure (SMILES) | activity change, negative = inhibition
26 | CN[C@H](C(=O)N[C@H](C(=O)N(C)[C@H](/C=C(\C)C(=O)O)C(C)C)C(C)(C)C)C(C)(C)c1ccccc1 | -73.6% (active)
27 | O=C1NC(=O)C2(CCOc3ccc(F)cc32)N1 (centres undefined) | 17.5% (inactive)
28 | CCC[C@@H](NC(=O)N1C(=O)C(CC)(CC)[C@@H]1Oc1ccc(C(=O)N2CCN(C)CC2)cc1)c1ccc2c(c1)OCO2 | 4.37% (inactive)
29 | COCC1=C(C(=O)OC(C)OC(=O)OC(C)C)N2C(=O)[C@@H](NC(=O)/C(=N/OC)c3csc(N)n3)[C@H]2SC1 (some centres undefined) | -2.51% (inactive)
30 | COc1cc2ncnc(Nc3ccc(O)c(Br)c3)c2cc1OC | -58.4% (inactive)
31 | C[C@@H](NC(=O)/C(C#N)=C\c1ccc(O)c(O)c1)c1ccccc1 | -3.05% (inactive)
32 | CC(C)CN(C[C@@H](O)[C@H](Cc1ccccc1)NC(=O)O[C@H]1CCOC1)S(=O)(=O)c1ccc(N)cc1 | 0.811% (inactive)
33 | Cc1c(C)c2c(c(C)c1OC(=O)CCC(=O)O)CC[C@@](C)(CCC[C@H](C)CCC[C@H](C)CCCC(C)C)O2 | 19.4% (inactive)
34 | CS(=O)(=O)CCNCc1ccc(-c2ccc3ncnc(Nc4ccc(OCc5cccc(F)c5)c(Cl)c4)c3c2)o1 | -64.5% (inactive) and -82.3% (active)
35 | CC(C)(C)NC[C@@H](O)COc1nsnc1N1CCOCC1 | 15.6% (inactive) and -4.63% (inactive)
36 | Cc1nc(Cn2cnc3c2c(=O)n(C)c(=O)n3C)no1 | 8.05% (inactive)
37 | C[C@@H]1CN(Cc2ccc(F)cc2)[C@@H](C)CN1C(=O)c1cc2c(C(=O)C(=O)N(C)C)cn(C)c2cc1Cl | -1.84% (inactive)
38 | CCS(=O)(=O)Nc1ccc2[nH]c(O)c(C(=Nc3ccc(CN4CCCCC4)cc3)c3ccccc3)c2c1 | -88% (active)
39 | COC1CCN(C(=O)c2cc(Cc3n[nH]c(=O)c4ccccc34)ccc2F)CC1 | 11.9% (inactive)
40 | C=CC(=O)Nc1ccc2ncnc(Nc3ccc(OCc4cccc(F)c4)c(Cl)c3)c2c1 | -52.5% (inactive)
41 | CN1CCN(C(=O)c2nc3ccc(Cl)cc3[nH]2)CC1 | 1.51% (inactive) and 15.6% (inactive)
42 | Cc1c(CN2CCN(C(=O)[C@H](C)O)CC2)sc2c(N3CCOCC3)nc(-c3cnc(N)nc3)nc12 | -21.6% (inactive)
43 | CO/N=C(\C(=O)N[C@@H]1C(=O)N2C(C(=O)O)=C(C[n+]3ccn4ncccc43)CS[C@H]12)c1nsc(N)n1 | 12% (inactive)
44 | O=C1CC[C@@H](C(=O)O)N1 | 4.43% (inactive)
45 | O=C(NC1CCOCC1)c1ccc(-c2cc(-c3cn[nH]c3-c3ccccn3)ccn2)cc1 | -1.45% (inactive)
46 | COc1cc2c(cc1OC)C(c1ccc(N)cc1)=NNC(=O)C2 | -18.7% (inactive) and 7.52% (inactive)
47 | C[C@H](NC(=O)/C(C#N)=C/c1ccc(O)c(O)c1)c1ccccc1 | 13.8% (inactive) and 32.8% (inactive)
48 | CC(C)CCNc1ncccc1C(=O)N1CCN(Cc2ccccc2)CC1 | 7.68% (inactive)
49 | COc1ccc2cc1Oc1cc3c(cc1OC)CC[N+](C)(C)[C@H]3Cc1ccc(cc1)Oc1c(OC)c(OC)cc3c1[C@@H](C2)[N+](C)(C)CC3 | 18.6% (inactive)
50 | CS(=O)(=O)Oc1ccc2c(NC(N)=O)c(C(=O)c3ccc(Cl)cc3Cl)oc2c1 | 6% (inactive) and -81.6% (active)

Row | Structure (SMILES) | activity change, negative = inhibition
51 | COc1cc([C@@H]2c3cc4c(cc3[C@@H](O[C@@H]3O[C@@H]5CO[C@@H](c6cccs6)O[C@H]5[C@H](O)[C@H]3O)[C@H]3COC(=O)[C@H]23)OCO4)cc(OC)c1O | -72.9% (active)
52 | CC(=O)N1CCN(c2ccc(OCC3CO[C@](Cn4ccnc4)(c4ccc(Cl)cc4Cl)O3)cc2)CC1 (some centres undefined) | -58.1% (inactive)
53 | COc1cc2c(Nc3ccc(NC(=O)c4ccccc4)cc3)ncnc2cc1OCCCN1CCOCC1 | -50.7% (inactive) and -23.3% (inactive)
54 | Nc1ccccc1NC(=O)c1ccc(CNc2nccc(-c3cccnc3)n2)cc1 | -79.8% (active) and -89.7% (active)
55 | CNC(=O)c1cc(Oc2ccc(NC(=O)Nc3ccc(Cl)c(C(F)(F)F)c3)c(F)c2)ccn1 | -86.3% (active) and -83.6% (active)
56 | C[C@@H]1CCCN1CCc1cc2cc(-c3ccc(C#N)cc3)ccc2o1 | 3.6% (inactive)
57 | CN1CCN(CCC=C2c3ccccc3Sc3ccc(S(=O)(=O)N(C)C)cc32)CC1 | 25.4% (inactive) and 73.8% (inactive)
58 | COc1ccc(-c2oc3cc(OC)c(OC)c(OC)c3c(=O)c2OC)cc1 | -3.53% (inactive)
59 | OCCOCCN1CCN(C(c2ccccc2)c2ccc(Cl)cc2)CC1 (centres undefined) | -71.5% (active)
60 | CCCCCCCCCCCCCCCC(=O)OC[C@H](NC(=O)C(Cl)Cl)[C@H](O)c1ccc([N+](=O)[O-])cc1 | 7.24% (inactive) and 16.1% (inactive)
61 | Cc1cc(C)c(/C=C2\C(=O)Nc3ccccc32)[nH]1 | 12.4% (inactive) and 24.8% (inactive)
62 | O=c1oc(-c2ccc(C(F)(F)F)cc2)nn1Cc1cc(Cl)ccc1O | 24.7% (inactive) and -12.8% (inactive)
63 | O=c1ccc2ccc(OCCCCN3CCN(c4cccc5sccc45)CC3)cc2[nH]1 | 10.5% (inactive)
64 | COc1c2c(cc3occ(-c4ccc5c(c4)OCO5)c(=O)c13)OC(C)(C)C=C2 | -31.2% (inactive)
65 | CC(C)(C)OC(=O)N[C@H]1CCCCC/C=C\[C@@H]2C[C@@]2(C(=O)NS(=O)(=O)C2CC2)NC(=O)[C@@H]2C[C@@H](OC(=O)N3Cc4cccc(F)c4C3)CN2C1=O | 19.7% (inactive)
66 | NC(=O)CC[C@H](NC(=O)Cc1ccccc1)C(=O)O | 16.1% (inactive)
67 | Cn1c(=O)cc(N2CCCC(N)C2)n(Cc2cc(F)ccc2C#N)c1=O (centres undefined) | 0.449% (inactive)
68 | C[C@H]1CN(C[C@H](Cc2ccccc2)C(=O)NCC(=O)O)CC[C@@]1(C)c1cccc(O)c1 | 4.96% (inactive)
69 | O=c1cc(-c2ccccc2)oc2cc(O)ccc12 | 60.2% (inactive)
70 | CC(=O)Nc1nnc(S(N)(=O)=O)s1 | 18.1% (inactive) and 14.1% (inactive)
71 | C=CCn1c(=O)n([C@@H]2O[C@H](CO)[C@@H](O)[C@H]2O)c2nc(N)[nH]c(=O)c21 | -1.47% (inactive)
72 | C[C@]12CC[C@@H]3c4ccc(O)cc4CC[C@H]3[C@@H]1C[C@@H](O)[C@@H]2O | -0.302% (inactive)
73 | Cc1[nH]c(/C=C2\C(=O)Nc3ccc(S(=O)(=O)Cc4c(Cl)cccc4Cl)cc32)c(C)c1C(=O)N1CCC[C@@H]1CN1CCCC1 | -78.2% (active) and -84% (active) and -67.3% (inactive)
74 | Fc1cc(-c2cccc3ncc(-c4cnn(C5CCNCC5)c4)nc23)cc(F)c1CN1CCOCC1 | 6.9% (inactive)
